Source: article PMC5540273 (PLoS ONE, 2017)

Columns and labels:
Conditions in all cases: concentration: 1 μM, replicates: in singlicate; n = 1
[1] = system: AAK1
[2] = system: ABL1-nonphosphorylated
[3] = system: ABL1-phosphorylated
[4] = system: ABL2
[5] = system: ACVR1B
[6] = system: ACVR1
[7] = system: ACVR2A
[8] = system: ACVR2B
[9] = system: ACVRL1
[10] = system: T1, ADCK3
T1 construct: gene CABC1

[11] = system: ADCK4
[12] = system: AKT1
[13] = system: AKT2
[14] = system: AKT3
[15] = system: ALK
[16] = system: T2, AMPK-alpha1
T2 construct: gene PRKAA1

[17] = system: T3, AMPK-alpha2
T3 construct: gene PRKAA2

[18] = system: ANKK1
[19] = system: T4, ARK5
T4 construct: gene NUAK1

[20] = system: T5, ASK1
T5 construct: gene MAP3K5
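Also: KINOMEscan kinase panel screen.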

SMILES | %Inh [1] [%] | %Inh [2] [%] | %Inh [3] [%] | %Inh [4] [%] | %Inh [5] [%] | %Inh [6] [%] | %Inh [7] [%] | %Inh [8] [%] | %Inh [9] [%] | %Inh [10] [%] | %Inh [11] [%] | %Inh [12] [%] | %Inh [13] [%] | %Inh [14] [%] | %Inh [15] [%] | %Inh [16] [%] | %Inh [17] [%] | %Inh [18] [%] | %Inh [19] [%] | %Inh [20] [%]
FC(F)(F)c1ccc(/C=C/c2cncnc2Nc2ccc3[nH]c(Cc4ccccc4)nc3c2)cc1 [GW709199] | 15 | 35 | 19 | 4 | 0 | 0 | 24 | 37 | 0 | 18 | 0 | 0 | 0 | 0 | 23 | 0 | 3 | 0 | 6 | 0
Cc1ccc(F)c(C(=O)Nc2cccc(-c3nn4ccccc4c3-c3ccnc(Nc4cccc(F)c4)n3)c2)c1F [GSK361061] | 16 | 26 | 0 | 62 | 60 | 23 | 7 | 43 | 38 | 0 | 37 | 0 | 7 | 0 | 7 | 8 | 17 | 33 | 20 | 2
CN1CCN(CCCNc2nccc(-c3c(-c4ccc(F)cc4)nn4cc(C(F)(F)F)ccc34)n2)CC1 [GW621581] | 1 | 0 | 0 | 9 | 83 | 40 | 0 | 0 | 26 | 70 | 97.1 | 0 | 0 | 0 | 9 | 0 | 19 | 0 | 21 | 6
Cl.Cl.NCC(NCc1ccc(-c2ccnc3[nH]ccc23)s1)c1ccccc1 (centres unmarked) [GSK1321565] | 67 | 0 | 0 | 1 | 0 | 18 | 0 | 0 | 0 | 25 | 44 | 71 | 25 | 71 | 64 | 45 | 28 | 22 | 82 | 16
CC(=O)N1CCN(c2ccc(Nc3nccc(-c4sc(C(C)C)nc4-c4cccc(NS(=O)(=O)c5cccc(Cl)c5)c4)n3)cn2)CC1 [GSK1660437] | 0 | 95.8 | 35 | 83 | 70 | 61 | 29 | 72 | 44 | 73 | 72 | 0 | 5 | 0 | 7 | 48 | 75 | 7 | 0 | 0
Nc1ncc(-c2cccnc2)c2scc(-c3ccc4c(c3)CCN4C(=O)Cc3ccccc3)c12 [GSK683281] | 24 | 94.1 | 54 | 62 | 0 | 0 | 0 | 0 | 3 | 5 | 32 | 0 | 21 | 0 | 29 | 97.4 | 20 | 19 | 32 | 22
Cc1cccc(NC(=O)Nc2ccc(Oc3ncnc4ccn(C)c34)cc2)c1 | 0 | 33 | 23 | 0 | 0 | 4 | 2 | 0 | 0 | 0 | 0 | 0 | 0 | 0 | 0 | 9 | 0 | 0 | 0 | 0
Cc1ccc(C(=O)Nc2ccc(Nc3ccnc4cc(-c5nccs5)ccc34)cc2O)cc1.Cl [GW494702] | 4 | 57 | 12 | 12 | 0 | 18 | 0 | 19 | 0 | 1 | 34 | 12 | 6 | 0 | 0 | 20 | 0 | 21 | 14 | 9
Cl.Cl.NCC(NC(=O)c1cc(-c2ccccc2)c(-c2ccnc3[nH]ccc23)s1)c1ccccc1 (centres unmarked) [GSK1321561] | 47 | 89 | 90 | 87 | 0 | 10 | 4 | 18 | 0 | 95.3 | 89 | 57 | 0 | 80 | 27 | 5 | 0 | 0 | 16 | 0
Cl.c1ccc(-c2ccc3c(Nc4ccc5[nH]ncc5c4)ccnc3c2)nc1 [GW440137] | 18 | 63 | 73 | 28 | 1 | 71 | 57 | 94.6 | 19 | 3 | 38 | 0 | 0 | 0 | 31 | 0 | 0 | 14 | 11 | 0
